Holding throughout (design): scale not given: direction of the effect not stated beside the values
The target in experiment [1] is Protein translocase subunit SecA (Escherichia coli (strain K12)) (UniProt P10408). The experiment in a line: Assay to Identify E. coli SecA ATPase Inhibitors. Type of experiment: functional. Particulars: 30 µM.
Experiment [2] concerns the target T1, Ubiquitin-activating enzyme e1, putative (Leishmania donovani (strain BPK282A1)) (UniProt E9BSI1).
T1 sequence (whole entry): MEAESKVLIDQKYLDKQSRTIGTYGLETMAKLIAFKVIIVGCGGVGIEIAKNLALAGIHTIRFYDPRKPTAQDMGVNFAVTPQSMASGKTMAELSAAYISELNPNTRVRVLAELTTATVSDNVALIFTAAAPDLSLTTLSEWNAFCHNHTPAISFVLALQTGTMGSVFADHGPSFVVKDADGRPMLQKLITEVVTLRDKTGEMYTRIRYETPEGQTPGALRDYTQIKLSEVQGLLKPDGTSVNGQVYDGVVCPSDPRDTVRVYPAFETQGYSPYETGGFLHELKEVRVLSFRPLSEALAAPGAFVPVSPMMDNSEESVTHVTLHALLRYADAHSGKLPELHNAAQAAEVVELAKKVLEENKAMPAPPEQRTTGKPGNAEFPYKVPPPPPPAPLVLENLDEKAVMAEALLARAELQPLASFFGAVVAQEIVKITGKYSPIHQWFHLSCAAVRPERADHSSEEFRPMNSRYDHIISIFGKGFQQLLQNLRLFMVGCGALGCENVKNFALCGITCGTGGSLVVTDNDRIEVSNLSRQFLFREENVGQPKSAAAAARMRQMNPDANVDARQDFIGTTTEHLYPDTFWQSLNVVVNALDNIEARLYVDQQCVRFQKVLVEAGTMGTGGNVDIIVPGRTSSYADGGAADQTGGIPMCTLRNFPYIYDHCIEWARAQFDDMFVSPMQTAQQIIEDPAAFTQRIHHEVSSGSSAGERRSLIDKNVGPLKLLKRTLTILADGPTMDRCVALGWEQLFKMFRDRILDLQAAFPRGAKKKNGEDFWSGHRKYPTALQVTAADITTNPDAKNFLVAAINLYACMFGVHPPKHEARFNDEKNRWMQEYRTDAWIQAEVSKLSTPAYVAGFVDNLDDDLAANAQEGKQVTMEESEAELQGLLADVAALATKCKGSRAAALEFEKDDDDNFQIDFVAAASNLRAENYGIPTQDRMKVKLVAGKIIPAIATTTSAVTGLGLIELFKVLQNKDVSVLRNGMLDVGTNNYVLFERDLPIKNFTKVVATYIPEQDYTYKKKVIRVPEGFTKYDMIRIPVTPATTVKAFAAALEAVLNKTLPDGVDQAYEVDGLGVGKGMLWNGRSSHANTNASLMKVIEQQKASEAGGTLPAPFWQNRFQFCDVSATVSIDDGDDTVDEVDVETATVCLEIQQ
The experiment in a line: Leishmania donovani Ubiquitin Activating Enzyme (LdE1). Type of experiment: functional. Particulars: 30 µM.

In experiment [3] the target is AMP-activated protein kinase, AMPK (Homo sapiens) (UniProt P54646+O43741+P54619+Q9UGJ0+Q9Y478+Q13131+Q9UGI9). The experiment in a line: AMP-dependent Kinase enzyme assay. An in vitro enzyme assay that detects ADP turnover that is directly proportional to AMPK activity. This uses naive AMPK that is activated during the assay with MK-8722. It counts as functional. Particulars: 30 µM.

In experiment [4] the target is Sialic acid-binding Ig-like lectin 9 (Homo sapiens) (UniProt Q9Y336). The experiment in a line: Hs-Siglec9 ALPHAscreen SOP 20170721. The conditions noted are these: 10 µM.
The test system of a further experiment is Trypanosoma cruzi. The experiment in a line: Trypanosoma cruzi phosphomannomutase and mannose-1-phosphate guanylyltransferase assay. It counts as functional. The conditions noted are these: 10 µM.
For experiment [5], the target named is T2, Arginase-2, mitochondrial (Homo sapiens) (UniProt P78540).
T2 sequence (whole entry): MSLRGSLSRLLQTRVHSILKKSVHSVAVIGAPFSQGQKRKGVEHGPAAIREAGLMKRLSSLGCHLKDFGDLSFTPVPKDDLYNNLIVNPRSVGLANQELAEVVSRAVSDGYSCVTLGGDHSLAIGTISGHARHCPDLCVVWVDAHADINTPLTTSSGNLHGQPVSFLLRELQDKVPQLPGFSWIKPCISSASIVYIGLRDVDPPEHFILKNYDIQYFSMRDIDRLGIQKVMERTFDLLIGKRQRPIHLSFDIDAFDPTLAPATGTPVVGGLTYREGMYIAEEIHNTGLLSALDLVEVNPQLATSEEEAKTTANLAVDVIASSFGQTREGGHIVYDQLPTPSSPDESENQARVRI
The experiment in a line: in vitro enzyme assay to detect the production of urea directly proportional to the activity of Arginase II. Further: in the data most compounds retested in dose-response had high values. It counts as functional. The conditions noted are these: 33.3 µM.

Experiment [6] addresses T3, Proteasome subunit beta (Trypanosoma cruzi) (UniProt O96673).
T3 sequence (whole entry): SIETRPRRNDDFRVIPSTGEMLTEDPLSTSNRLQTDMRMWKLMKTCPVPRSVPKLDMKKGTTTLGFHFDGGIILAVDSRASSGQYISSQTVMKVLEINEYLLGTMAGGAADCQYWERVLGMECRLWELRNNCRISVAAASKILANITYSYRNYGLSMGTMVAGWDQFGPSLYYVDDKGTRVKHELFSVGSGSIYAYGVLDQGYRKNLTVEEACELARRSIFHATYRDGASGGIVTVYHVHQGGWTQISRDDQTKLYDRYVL
Nature of the experiment: Trypanosoma cruzi proteasome chymotrypsin-like activity (TcProtChymo) assay. Further: in the data most compounds retested in dose-response had high values. It counts as functional. Particulars: 9.37 µM.

For another experiment, the species on record is Homo sapiens. Nature of the experiment: To identify inhibition of the IFN signalling (Jak-Stat) pathway via expression of an eGFP reporter gene under the control of an IFN-stimulated response element (ISRE) containing MxA promoter. Type of experiment: functional. The conditions noted are these: 30 µM. For orientation: Reporter assays use an easily measured gene product as a stand-in for the process of interest.

Experiment [7] deals with T4, Tyrosyl-tRNA synthetase, putative (Trypanosoma cruzi (strain CL Brener)) (UniProt Q4DSP6).
T4 sequence (whole entry): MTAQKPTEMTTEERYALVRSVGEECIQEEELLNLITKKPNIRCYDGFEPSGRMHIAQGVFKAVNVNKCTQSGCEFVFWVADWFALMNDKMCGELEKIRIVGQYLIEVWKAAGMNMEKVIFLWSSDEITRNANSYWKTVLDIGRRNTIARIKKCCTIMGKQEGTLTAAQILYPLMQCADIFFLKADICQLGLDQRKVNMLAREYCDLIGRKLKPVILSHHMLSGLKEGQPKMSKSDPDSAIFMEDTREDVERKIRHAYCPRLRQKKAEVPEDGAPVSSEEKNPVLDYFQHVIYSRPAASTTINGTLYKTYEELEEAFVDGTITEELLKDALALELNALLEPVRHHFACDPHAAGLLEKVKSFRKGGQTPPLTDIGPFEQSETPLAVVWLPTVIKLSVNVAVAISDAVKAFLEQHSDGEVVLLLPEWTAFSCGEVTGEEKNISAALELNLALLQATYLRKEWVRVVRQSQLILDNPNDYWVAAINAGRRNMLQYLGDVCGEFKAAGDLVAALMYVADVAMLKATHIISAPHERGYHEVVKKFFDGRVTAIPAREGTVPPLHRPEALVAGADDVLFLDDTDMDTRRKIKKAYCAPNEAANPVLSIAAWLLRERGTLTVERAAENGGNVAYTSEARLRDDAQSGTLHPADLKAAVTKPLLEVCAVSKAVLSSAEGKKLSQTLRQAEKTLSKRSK
Nature of the experiment: Trypanosoma cruzi tyrosyl tRNA synthetase (TcYRS) _High Tyrosine SOP. Further: in the data most compounds retested in dose-response had high values. The conditions noted are these: 30 µM. Type of experiment: functional.

Experiment [8] addresses T4, Tyrosyl-tRNA synthetase, putative (Trypanosoma cruzi (strain CL Brener)). Nature of the experiment: Trypanosoma cruzi tyrosyl tRNA synthetase (TcYRS) SOP. The conditions noted are these: 30 µM. Type of experiment: functional.
For experiment [9], the target named is Chromo domain-containing protein 1 (Saccharomyces cerevisiae (strain ATCC 204508 / S288c) (Baker's yeast)) (UniProt P32657). Nature of the experiment: ScCHD-1 Enzyme Inhibition Assay. Further: in the data most compounds retested in dose-response had high values. It counts as functional. Particulars: 30 µM.

For some of these results: Entries with a potency or affinity are not part of this list.

Sequence of Chromo domain-containing protein 1 (Saccharomyces cerevisiae (strain ATCC 204508 / S288c) (Baker's yeast)) (P32657 whole entry, the tested form may be a part): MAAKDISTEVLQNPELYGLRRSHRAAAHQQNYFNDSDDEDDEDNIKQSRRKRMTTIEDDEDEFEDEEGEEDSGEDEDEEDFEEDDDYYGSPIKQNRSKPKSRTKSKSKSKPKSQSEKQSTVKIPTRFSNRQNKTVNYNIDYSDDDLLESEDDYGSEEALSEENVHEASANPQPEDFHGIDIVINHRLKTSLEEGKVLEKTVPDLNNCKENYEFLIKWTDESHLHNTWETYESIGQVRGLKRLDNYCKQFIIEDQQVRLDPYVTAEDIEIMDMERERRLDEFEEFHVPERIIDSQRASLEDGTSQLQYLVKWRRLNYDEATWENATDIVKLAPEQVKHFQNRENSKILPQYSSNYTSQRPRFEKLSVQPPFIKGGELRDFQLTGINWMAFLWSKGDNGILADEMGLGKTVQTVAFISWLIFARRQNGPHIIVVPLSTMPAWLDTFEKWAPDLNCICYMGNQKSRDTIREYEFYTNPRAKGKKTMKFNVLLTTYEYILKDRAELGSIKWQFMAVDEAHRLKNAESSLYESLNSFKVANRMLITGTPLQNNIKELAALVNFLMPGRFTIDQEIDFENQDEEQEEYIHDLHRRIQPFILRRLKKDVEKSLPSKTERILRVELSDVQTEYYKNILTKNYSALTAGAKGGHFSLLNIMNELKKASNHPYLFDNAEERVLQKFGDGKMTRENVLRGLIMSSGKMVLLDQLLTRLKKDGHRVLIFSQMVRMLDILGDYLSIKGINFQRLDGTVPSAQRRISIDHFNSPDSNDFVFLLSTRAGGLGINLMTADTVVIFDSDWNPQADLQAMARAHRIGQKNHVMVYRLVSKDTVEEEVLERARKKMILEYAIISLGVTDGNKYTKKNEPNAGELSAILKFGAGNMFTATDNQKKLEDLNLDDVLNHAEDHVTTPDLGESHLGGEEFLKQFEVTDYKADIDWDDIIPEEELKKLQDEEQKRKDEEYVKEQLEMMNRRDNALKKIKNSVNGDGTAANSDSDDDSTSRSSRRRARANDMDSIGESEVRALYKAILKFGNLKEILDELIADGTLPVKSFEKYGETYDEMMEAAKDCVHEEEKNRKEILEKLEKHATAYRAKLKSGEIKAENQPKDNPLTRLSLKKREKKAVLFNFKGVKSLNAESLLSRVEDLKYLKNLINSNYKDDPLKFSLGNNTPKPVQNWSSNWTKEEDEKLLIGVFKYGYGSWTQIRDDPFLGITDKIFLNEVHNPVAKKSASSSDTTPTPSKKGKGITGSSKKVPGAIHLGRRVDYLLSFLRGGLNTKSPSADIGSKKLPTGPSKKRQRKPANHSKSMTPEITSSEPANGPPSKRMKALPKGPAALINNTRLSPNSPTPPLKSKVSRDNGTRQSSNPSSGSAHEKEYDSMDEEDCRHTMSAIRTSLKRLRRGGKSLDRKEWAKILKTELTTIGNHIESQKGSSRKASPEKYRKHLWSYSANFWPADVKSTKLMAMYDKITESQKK
Sequence of Protein translocase subunit SecA (Escherichia coli (strain K12)) (P10408 whole entry): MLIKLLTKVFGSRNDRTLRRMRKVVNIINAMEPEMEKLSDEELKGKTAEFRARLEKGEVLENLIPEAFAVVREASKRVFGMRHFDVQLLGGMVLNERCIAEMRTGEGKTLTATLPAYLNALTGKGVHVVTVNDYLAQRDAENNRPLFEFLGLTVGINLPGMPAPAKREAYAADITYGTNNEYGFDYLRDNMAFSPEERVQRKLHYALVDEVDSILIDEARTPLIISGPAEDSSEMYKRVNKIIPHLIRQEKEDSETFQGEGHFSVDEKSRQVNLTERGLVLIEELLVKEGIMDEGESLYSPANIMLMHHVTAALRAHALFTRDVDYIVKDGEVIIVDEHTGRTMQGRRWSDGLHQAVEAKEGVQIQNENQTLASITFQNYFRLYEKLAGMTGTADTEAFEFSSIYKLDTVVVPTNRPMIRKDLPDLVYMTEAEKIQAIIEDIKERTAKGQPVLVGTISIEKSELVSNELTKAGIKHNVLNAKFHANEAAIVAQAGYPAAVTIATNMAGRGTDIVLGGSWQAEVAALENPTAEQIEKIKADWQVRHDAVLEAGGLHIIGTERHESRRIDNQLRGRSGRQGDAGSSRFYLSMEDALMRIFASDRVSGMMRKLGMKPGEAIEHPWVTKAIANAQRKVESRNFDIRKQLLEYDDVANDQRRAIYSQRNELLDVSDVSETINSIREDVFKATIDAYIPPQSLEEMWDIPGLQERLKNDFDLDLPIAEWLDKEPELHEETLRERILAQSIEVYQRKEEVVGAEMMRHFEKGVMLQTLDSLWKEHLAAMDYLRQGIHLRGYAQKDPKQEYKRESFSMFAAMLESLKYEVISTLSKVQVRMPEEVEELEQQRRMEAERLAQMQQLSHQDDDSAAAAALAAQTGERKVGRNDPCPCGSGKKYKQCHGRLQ
Sequence of Sialic acid-binding Ig-like lectin 9 (Homo sapiens) (Q9Y336 whole entry): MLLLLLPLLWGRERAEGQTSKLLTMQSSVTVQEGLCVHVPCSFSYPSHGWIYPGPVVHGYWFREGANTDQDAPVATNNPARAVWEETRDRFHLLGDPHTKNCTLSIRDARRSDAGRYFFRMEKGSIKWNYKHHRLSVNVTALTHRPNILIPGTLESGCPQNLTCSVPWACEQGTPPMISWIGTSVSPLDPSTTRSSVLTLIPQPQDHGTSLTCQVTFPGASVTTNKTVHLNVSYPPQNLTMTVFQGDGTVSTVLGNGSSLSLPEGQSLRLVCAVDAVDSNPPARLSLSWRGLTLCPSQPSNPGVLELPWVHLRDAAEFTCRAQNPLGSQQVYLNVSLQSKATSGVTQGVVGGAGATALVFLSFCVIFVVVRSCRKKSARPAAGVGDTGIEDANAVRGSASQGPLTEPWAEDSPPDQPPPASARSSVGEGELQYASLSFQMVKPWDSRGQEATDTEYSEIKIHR

As to `CCc1cnc(N2C[C@H]3C[C@H](C(=O)N(C)C)[C@@H](C2)O3)nc1`, the Percent Effect in experiment [1] is -0.24%; in [2], 13.3%; in experiment [3], 0.237%; in experiment [4] it was 8.45%; in the experiment on Trypanosoma cruzi, 0.579%; in experiment [5], -53.6%. Further, the Percent Effect is 2.91% in [6]; -12.6% in the experiment listed under Homo sapiens; 5.21% in experiment [7]; 10% in experiment [8]; -6.38% in [9].

On to `CC(C)(C)C(=O)NCCC(=O)NS(=O)(=O)c1ccc2c(c1)OCCO2`, for which the Percent Effect in experiment [1] is -4.61%; in experiment [2], 5.48%; in [3], 0.75%; in experiment [4] it was 8.35%; with Trypanosoma cruzi, 7.64%; in experiment [5] it was -0.909%. The Percent Effect in experiment [6] is 7.1%; in the experiment filed under Homo sapiens, -22.6%; in experiment [7] it was 5.38%; in experiment [8] it was 10%; in [9], -1.32%.

Regarding `Cc1nc(O)c2nnn(C[C@H]3CCCN3C(=O)CCC3CCCC3)c2n1`, the Percent Effect in experiment [1] is -1.52%; in experiment [2] it was -4.05%; in [3], 9.5%; in experiment [4], -1.58%; with Trypanosoma cruzi, -1.78%; in experiment [5] it was -1.62%. The Percent Effect was 2.5% in experiment [6]; -0.726% in the experiment listed under Homo sapiens; -1.07% in experiment [7]; -1.3% in experiment [8]; 13.7% in [9].

Take `O=C(NCCc1ccccc1)C1CCC(Cn2cnnn2)CC1` (stereo unspecified): the Percent Effect in experiment [1] is -0.876%; in [2], -4%; in experiment [3], 1.1%; in experiment [4], 6.93%; in the experiment on Trypanosoma cruzi, -1.77%; in experiment [5] it was -4.4%. Further, the Percent Effect is 3.88% in experiment [6]; -9.79% in the experiment filed under Homo sapiens; 2.12% in experiment [7]; 5.13% in experiment [8]; 2.05% in experiment [9].

As to `c1nc2c(c(-c3ccsc3)n1)CCN(Cc1ccoc1)CC2`, the Percent Effect is -1.1% in experiment [1]; -5.41% in experiment [2]; 14.1% in experiment [3]; -1.76% in experiment [4]; -2.15% in the experiment on Trypanosoma cruzi; -1.67% in experiment [5]. Further, the Percent Effect was 5.83% in experiment [6]; 12.5% in the experiment filed under Homo sapiens; -6.93% in experiment [7]; -3.66% in experiment [8]; -0.614% in experiment [9].

As to `CCn1ccnc1CN1CCC(CNC(=O)c2ccc(C)nc2)C1` (stereo unspecified), the Percent Effect in experiment [1] was -0.749%; in [2], 10.4%; in experiment [3], 4.72%; in experiment [4] it was 15.7%; with Trypanosoma cruzi, 6.39%; in experiment [5] it was -1.38%. The Percent Effect is 12% in [6]; 15.6% in the experiment filed under Homo sapiens; 8.6% in [7]; 16.1% in [8]; -3.08% in [9].

Consider `COc1c(CNCc2cccc(CS(C)(=O)=O)c2)c(C)nn1C`, for which the Percent Effect was -1.32% in experiment [1]; 13.5% in experiment [2]; -7.47% in experiment [3]; -4.4% in experiment [4]; -6.13% in the experiment on Trypanosoma cruzi; 1.2% in [5]. The Percent Effect in experiment [6] is 4.68%; in the experiment listed under Homo sapiens, 4.32%; in experiment [7] it was -0.493%; in [8], 11.1%; in [9] it was -6.98%.

Take `Cn1cc(CN2CCCn3cnc(COCC4CC4)c3C2)cn1`: the Percent Effect in experiment [1] is -4.51%; in [2], 8%; in [3], -1.37%; in [4], 1.51%; in the experiment with Trypanosoma cruzi it was 6.95%; in experiment [5] it was -55.7%. The Percent Effect in [6] was 7.69%; in the experiment listed under Homo sapiens, -4.29%; in experiment [7] it was 4.17%; in experiment [8], 15%; in experiment [9], -7.64%.

For the compound `O=C(c1cncc(N2CCC(O)(CO)CC2)n1)N1CCCC1`, the Percent Effect in experiment [1] was -4.63%; in experiment [2], 5.33%; in [3] it was -3.65%; in experiment [4], 8.86%; in the experiment on Trypanosoma cruzi it was 6.72%; in [5] it was 0%. The Percent Effect in experiment [6] was 16.9%; in the experiment filed under Homo sapiens, -11.2%; in experiment [7], 9.29%; in experiment [8] it was 18.5%; in experiment [9] it was -7.99%.

Turning to `COc1ccnc(N2CCN(C(=O)NCc3ccc(C)s3)CC2)n1`, the Percent Effect in experiment [1] is -4.33%; in experiment [2], 15.6%; in [3] it was 6.59%; in experiment [4], 2.69%; in the experiment with Trypanosoma cruzi, 4.6%; in experiment [5] it was 1.47%. In addition, the Percent Effect in experiment [6] is 5.42%; in the experiment filed under Homo sapiens, -2.65%; in [7], 5.71%; in experiment [8] it was 18.8%; in [9], -0.255%.

As to `Cc1cc(C)n(C2CN(CC(=O)N3CCOCC3)C2)n1`, the Percent Effect in experiment [1] is -2.95%; in experiment [2] it was 1.27%; in experiment [3], 6.75%; in experiment [4], 3.92%; with Trypanosoma cruzi, 0.103%; in [5] it was 3.66%. The Percent Effect in experiment [6] is 11.2%; in the experiment filed under Homo sapiens, -2%; in experiment [7], 10.4%; in [8], 7.59%; in [9], 0.125%.

These data come from ChEMBL document CHEMBL3988442, “University of Dundee, Small-Polar-MMV Screening Library” (2021).
